Only some compounds are listed: those with a hit (about 12% of all), similar ones and a draw of the others.
Pf growth 96h: P. falciparum growth inhibition at 96 hour, primary screen for plastid delayed-death inhibitors; Potency, µM (series often up to 28.7 µM), most hits filed as inhibitors; 6.9% of 320,000 active; P. falciparum luciferase reporter growth, 96 h
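Erythrocytes infected with luciferase-expressing P. falciparum were dispensed at 2% hematocrit and 0.05% parasitemia (final), then incubated with compounds 96 hours at 37 C in 5% CO2. Luminescence after detection reagent addition reported growth.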
Sm TGR inh: blocks Schistosoma mansoni thioredoxin glutathione reductase | Q962Y6 | purified TGR, DTNB reduction, TNB absorbance 405 nm | Potency, µM (top dose mostly 114 µM), hits mostly inhibitors | 3% of 360,000 active; also: nearly all actives have a fitted effect of over 60% in size
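First, TGR (20 nM dispensed) and NADPH were mixed with compound. Second, a 15 min room-temperature incubation followed. Third, further NADPH and then DTNB were added to start the reaction. Finally, TNB absorbance was monitored kinetically.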
AmpC no deterg: AmpC beta-lactamase inhibition without detergent; P00811; AmpC nitrocefin hydrolysis, absorbance 480 nm, 0.0001% Triton; Potency, µM (doses to about 57.1 µM), actives largely listed as inhibitors; 0.52% of 330,000 active; AID 485341; also: nearly all actives have a fitted effect of over 20% in size
Target sequence (P00811 whole entry, looked up): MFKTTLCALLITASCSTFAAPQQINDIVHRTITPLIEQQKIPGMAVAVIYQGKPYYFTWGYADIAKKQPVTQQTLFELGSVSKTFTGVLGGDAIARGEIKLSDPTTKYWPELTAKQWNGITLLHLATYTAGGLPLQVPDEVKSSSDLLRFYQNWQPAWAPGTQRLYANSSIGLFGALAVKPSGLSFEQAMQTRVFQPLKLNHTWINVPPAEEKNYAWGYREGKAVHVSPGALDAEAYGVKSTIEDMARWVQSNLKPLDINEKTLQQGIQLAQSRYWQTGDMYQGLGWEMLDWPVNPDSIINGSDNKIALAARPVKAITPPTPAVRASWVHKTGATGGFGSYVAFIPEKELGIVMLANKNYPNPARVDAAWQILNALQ
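AmpC (5.3 nM in the dispensed reagent) in 20 mM phosphate pH 7.0 with 0.01% (detergent screen) or 0.0001% Triton X-100 was preincubated with compounds for 15 min at room temperature. Nitrocefin was then added from an 800 uM solution, and hydrolysis was followed at 480 nm.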
Pf growth 48h: P. falciparum growth inhibition at 48 hours (one generation); P. falciparum luciferase growth in erythrocytes, 48 h; Potency, µM (titrated, usually from 28.7 µM), actives largely listed as inhibitors; 5.9% of 310,000 active; AID 504832
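Parasite viability was followed by luminescence of a genomically integrated firefly luciferase. Cultures held 0.1% parasitemia at 2% hematocrit (final), incubated under 5% CO2 at 37 C.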
SARS PLpro yeast: blocks SARS-CoV papain-like protease in a yeast assay; S. cerevisiae expressing SARS-CoV PLpro, growth rescue; Potency, µM (highest dose often 32.9 µM), hits mostly activators; 0.19% of 330,000 active; calls by dose curve; also: nearly all actives have a fitted effect of over 55% in size
AmpC inh detg: blocks E. coli AmpC beta-lactamase in detergent assay; AID 485294; 0.041% of 370,000 active; P00811; AmpC hydrolysis of nitrocefin, absorbance 480 nm, 0.01% Triton; Potency, µM (series often up to 114 µM), usual class: inhibitors; also: nearly all actives have a fitted effect of over 25% in size
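20 mM phosphate pH 7.0 + 0.01% (detergent screen) or 0.0001% Triton X-100; 5.3 nM AmpC reagent; cpd preinc 15 min RT; nitrocefin (800 uM stock) to start; A480 q20 s × 4 min; Activity was normalised to no-enzyme and no-compound control wells.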
Of the large screens only hits and unclear results are named; the others gave an inactive call. Unless noted, calls follow the shape of the dose curve; as a rule, active = well fitted curve in the direction sought with a large enough effect; inconclusive = small, poorly fitted or top-dose-only effect, or another doubt; inactive = no such curve, though single readings can be large; an effect the other way counts as inactive or inconclusive.

Cc1cc(Br)c(NC(=O)CCl)c(Br)c1	Pf growth 96h inconclusive, Sm TGR inh 31.6µM
CCN(C(=O)CSc1nc2ccccc2n1Cc1ccc(F)cc1Cl)c1ccccc1	none (no result: Pf growth 96h, AmpC no deterg, Pf growth 48h, SARS PLpro yeast)
Cc1sc(NC(=O)c2c(F)cccc2F)nc1-c1ccccc1	Pf growth 96h inconclusive
COc1cc(CNC(C)c2ccccc2)cc(Cl)c1OCC(=O)Nc1ccccc1 (configuration not stated)	Pf growth 96h inconclusive, Pf growth 48h 11.7µM
CC(C)NC(=O)c1sc2ncccc2c1-n1cccc1	none (no result: Pf growth 96h, AmpC no deterg, Pf growth 48h, SARS PLpro yeast)
CN(CC(O)CON=C1c2ccccc2-c2ccccc21)S(=O)(=O)c1ccc(Br)cc1 (configuration not stated)	Pf growth 96h inconclusive, Pf growth 48h 6.57µM, AmpC inh detg inconclusive
CCCS(=O)(=O)c1ccc(COC(=O)Cc2ccc([N+](=O)[O-])cc2)cc1	Pf growth 96h 2.9µM
CCOc1ccccc1/C=C/c1onc(C)c1S(=O)(=O)N1CCC(C(=O)N2CCCCC2)CC1	none (no result: Pf growth 96h, AmpC no deterg, Pf growth 48h, SARS PLpro yeast)
CC(C)Cn1c(N)c(C(=O)COC(=O)C2Cc3ccccc3CN2S(C)(=O)=O)c(=O)n(C)c1=O (configuration not stated)	Pf growth 96h inconclusive, Pf growth 48h 11.7µM
CCN(CC(=O)NCCC1=CCCCC1)S(=O)(=O)c1ccccc1	none
Cc1cc(C)c2ccc(C)[n+]([O-])c2c1O	Sm TGR inh 13µM (no result: Pf growth 96h)
O=C1[C@H]2[C@@H](c3ccc(Cl)cc3)N3C(=O)N(c4cccc(Cl)c4)C(=O)[C@@]3(Cc3ccccc3)[C@H]2C(=O)N1C1CCCCC1	Pf growth 96h 5.9µM, Pf growth 48h 2.1µM
Cc1noc(C)c1NC(=O)N(C)C[C@@H]1Oc2c(NC(=O)c3ccncc3)cccc2C(=O)N([C@H](C)CO)C[C@@H]1C	none (no result: Pf growth 96h, Sm TGR inh, Pf growth 48h, AmpC inh detg)
O=C(O)C12CC3CC(C1)CC(n1ncc(NCc4ccco4)c(Cl)c1=O)(C3)C2	Sm TGR inh 2.8µM, Pf growth 48h inconclusive
COC(=O)C1=C(c2ccccc2OCc2ccccc2)C[C@@H]2CC[C@H]1N2C(=O)NCc1ccc(OC)c(OC)c1	Pf growth 96h inconclusive, Pf growth 48h 13µM
COc1ccccc1-c1nc(SCC(=O)NCC2CCCO2)c2c(=O)n(C)c(=O)n(C)c2n1 (configuration not stated)	Pf growth 96h inconclusive, Pf growth 48h inconclusive
c1ccc(CNc2c3ccccc3nc3ccccc23)cc1	Pf growth 96h inconclusive, Pf growth 48h 2.9µM
O=C(NCCCNC(=O)C(F)(F)C(F)F)C(F)(F)C(F)F	none
COc1ccc(C)cc1NC(=O)CN1C(=O)CCc2cc(S(=O)(=O)N3CCOCC3)ccc21	none (no result: Pf growth 96h, AmpC no deterg, Pf growth 48h, SARS PLpro yeast)
COC(=O)[C@@]1(Cc2ccc(F)cc2)[C@H]2c3cc(C(=O)N4CCCC4)n(CCc4ccccn4)c3C[C@H]2CN1C(=O)c1ccccc1	Pf growth 96h 2.08µM, Pf growth 48h 3.29µM
CCn1c(=O)c(C(=O)NCc2ccccn2)c(O)c2ccccc21	Pf growth 96h 11.7µM
CCC(C)n1cnc2c(c1=O)c1nc3ccccc3nc1n2-c1ccc2c(c1)OCCO2 (configuration not stated)	Pf growth 96h 13.1µM
CCOc1ccc(/C=C/c2nc(C#N)c(N(C)C)o2)cc1	none (no result: Pf growth 96h, AmpC no deterg, Pf growth 48h, SARS PLpro yeast)
Cc1cc(/C=C2/C(=O)NC(=O)N(c3ccc(Br)cc3)C2=O)c(C)n1C	Sm TGR inh inconclusive
CC(C)C(C(=O)O)N1C(=O)/C(=C/c2cccn2C)SC1=S (configuration not stated)	none
CCCNC(=S)N1CCC(C(=O)c2ccc(Cl)cc2)CC1	Sm TGR inh 89.1µM, Pf growth 48h inconclusive
CCN(c1ccccc1)S(=O)(=O)c1ccc(Cl)c(NC(=O)COC(=O)c2cc(O)c3ccccc3c2O)c1	Pf growth 96h 12µM, Sm TGR inh 3.5µM, AmpC no deterg 4µM, Pf growth 48h 13µM
Cn1cc([N+](=O)[O-])c(C(=O)NC2CCCCCCC2)n1	none
CCOc1ccc(NC(=O)CC2SC(N)=NC2=O)c([N+](=O)[O-])c1 (configuration not stated)	none
Cc1nc2sc(C(c3cccs3)N3CCN(c4cccc(Cl)c4)CC3)c(O)n2n1 (configuration not stated)	Pf growth 96h inconclusive
CCN(CC)c1ccc(C=C(c2nnnn2-c2ccc(C)cc2)c2nnnn2-c2ccc(C)cc2)cc1	Pf growth 96h inconclusive, Pf growth 48h 1.65µM

Compound activity from PubChem.
